Here are results for six compounds from ChEMBL document CHEMBL2218924, “A broad activity screen in support of a chemogenomic map for kinase signalling research and drug discovery” (Biochem J, 2013).

The target in test [1] is T1, Protein kinase C zeta type (Homo sapiens) (UniProt Q05513).
T1 sequence (whole entry): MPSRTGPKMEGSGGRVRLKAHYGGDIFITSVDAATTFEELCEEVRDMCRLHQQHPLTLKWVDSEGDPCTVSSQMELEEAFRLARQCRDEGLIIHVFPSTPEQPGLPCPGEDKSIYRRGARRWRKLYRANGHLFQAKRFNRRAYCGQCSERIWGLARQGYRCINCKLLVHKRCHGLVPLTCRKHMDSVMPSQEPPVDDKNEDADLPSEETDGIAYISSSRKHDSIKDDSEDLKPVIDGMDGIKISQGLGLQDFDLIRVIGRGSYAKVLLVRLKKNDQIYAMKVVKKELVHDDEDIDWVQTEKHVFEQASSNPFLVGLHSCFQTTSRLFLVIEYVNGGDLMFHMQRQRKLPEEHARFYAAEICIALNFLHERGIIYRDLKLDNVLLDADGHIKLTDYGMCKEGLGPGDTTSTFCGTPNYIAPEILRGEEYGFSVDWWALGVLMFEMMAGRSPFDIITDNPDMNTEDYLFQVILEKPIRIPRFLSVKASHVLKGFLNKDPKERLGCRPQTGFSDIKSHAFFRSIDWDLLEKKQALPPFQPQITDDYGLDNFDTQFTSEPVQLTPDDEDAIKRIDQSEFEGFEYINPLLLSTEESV
The note with it: at 1 µM.

For test [2], the target named is T2, Mitogen-activated protein kinase kinase kinase 5 (Homo sapiens) (UniProt Q99683).
T2 sequence (whole entry): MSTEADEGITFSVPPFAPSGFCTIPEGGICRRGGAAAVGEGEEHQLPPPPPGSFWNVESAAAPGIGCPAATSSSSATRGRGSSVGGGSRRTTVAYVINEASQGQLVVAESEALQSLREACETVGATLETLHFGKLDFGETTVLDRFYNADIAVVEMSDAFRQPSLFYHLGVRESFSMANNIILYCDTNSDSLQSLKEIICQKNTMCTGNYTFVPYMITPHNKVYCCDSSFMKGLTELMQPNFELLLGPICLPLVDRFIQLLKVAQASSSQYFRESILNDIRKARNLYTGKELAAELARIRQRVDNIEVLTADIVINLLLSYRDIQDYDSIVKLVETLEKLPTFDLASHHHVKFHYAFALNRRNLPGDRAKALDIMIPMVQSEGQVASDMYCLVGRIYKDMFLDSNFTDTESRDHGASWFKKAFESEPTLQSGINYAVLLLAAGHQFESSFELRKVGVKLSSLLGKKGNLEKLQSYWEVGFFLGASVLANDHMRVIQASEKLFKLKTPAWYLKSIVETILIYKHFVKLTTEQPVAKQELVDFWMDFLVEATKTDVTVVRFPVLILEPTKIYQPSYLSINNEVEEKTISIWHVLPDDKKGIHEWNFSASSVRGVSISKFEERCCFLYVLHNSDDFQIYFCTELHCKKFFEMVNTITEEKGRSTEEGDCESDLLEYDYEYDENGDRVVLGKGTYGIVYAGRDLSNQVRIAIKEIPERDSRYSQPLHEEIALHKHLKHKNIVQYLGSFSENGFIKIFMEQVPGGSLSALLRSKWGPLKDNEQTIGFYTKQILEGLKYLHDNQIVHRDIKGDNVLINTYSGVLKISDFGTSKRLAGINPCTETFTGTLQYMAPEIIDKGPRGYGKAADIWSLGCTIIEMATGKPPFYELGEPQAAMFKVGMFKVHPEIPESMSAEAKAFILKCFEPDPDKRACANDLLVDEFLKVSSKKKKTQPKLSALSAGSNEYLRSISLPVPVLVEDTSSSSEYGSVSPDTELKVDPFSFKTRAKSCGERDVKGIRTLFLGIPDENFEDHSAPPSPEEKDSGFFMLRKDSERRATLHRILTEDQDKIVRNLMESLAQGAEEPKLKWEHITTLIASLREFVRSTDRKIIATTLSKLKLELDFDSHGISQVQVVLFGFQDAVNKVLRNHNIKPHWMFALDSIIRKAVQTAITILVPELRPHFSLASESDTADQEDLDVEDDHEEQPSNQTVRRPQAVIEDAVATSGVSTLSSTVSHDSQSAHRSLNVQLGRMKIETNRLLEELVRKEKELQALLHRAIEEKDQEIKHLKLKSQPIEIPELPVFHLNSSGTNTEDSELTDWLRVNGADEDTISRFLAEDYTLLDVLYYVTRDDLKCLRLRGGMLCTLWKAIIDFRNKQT
The conditions noted are these: at 10 µM.

Test [3] concerns the target Tyrosine-protein kinase ABL1 (Homo sapiens) (UniProt P00519). The conditions noted are these: at 1 µM.
For test [4] the target is unchanged. The note with it: at 10 µM.
The target of test [5] is Tyrosine-protein kinase ABL2 (Homo sapiens) (UniProt P42684). The conditions noted are these: at 1 µM.
Tyrosine-protein kinase ABL2 (Homo sapiens), sequence (P42684 whole entry): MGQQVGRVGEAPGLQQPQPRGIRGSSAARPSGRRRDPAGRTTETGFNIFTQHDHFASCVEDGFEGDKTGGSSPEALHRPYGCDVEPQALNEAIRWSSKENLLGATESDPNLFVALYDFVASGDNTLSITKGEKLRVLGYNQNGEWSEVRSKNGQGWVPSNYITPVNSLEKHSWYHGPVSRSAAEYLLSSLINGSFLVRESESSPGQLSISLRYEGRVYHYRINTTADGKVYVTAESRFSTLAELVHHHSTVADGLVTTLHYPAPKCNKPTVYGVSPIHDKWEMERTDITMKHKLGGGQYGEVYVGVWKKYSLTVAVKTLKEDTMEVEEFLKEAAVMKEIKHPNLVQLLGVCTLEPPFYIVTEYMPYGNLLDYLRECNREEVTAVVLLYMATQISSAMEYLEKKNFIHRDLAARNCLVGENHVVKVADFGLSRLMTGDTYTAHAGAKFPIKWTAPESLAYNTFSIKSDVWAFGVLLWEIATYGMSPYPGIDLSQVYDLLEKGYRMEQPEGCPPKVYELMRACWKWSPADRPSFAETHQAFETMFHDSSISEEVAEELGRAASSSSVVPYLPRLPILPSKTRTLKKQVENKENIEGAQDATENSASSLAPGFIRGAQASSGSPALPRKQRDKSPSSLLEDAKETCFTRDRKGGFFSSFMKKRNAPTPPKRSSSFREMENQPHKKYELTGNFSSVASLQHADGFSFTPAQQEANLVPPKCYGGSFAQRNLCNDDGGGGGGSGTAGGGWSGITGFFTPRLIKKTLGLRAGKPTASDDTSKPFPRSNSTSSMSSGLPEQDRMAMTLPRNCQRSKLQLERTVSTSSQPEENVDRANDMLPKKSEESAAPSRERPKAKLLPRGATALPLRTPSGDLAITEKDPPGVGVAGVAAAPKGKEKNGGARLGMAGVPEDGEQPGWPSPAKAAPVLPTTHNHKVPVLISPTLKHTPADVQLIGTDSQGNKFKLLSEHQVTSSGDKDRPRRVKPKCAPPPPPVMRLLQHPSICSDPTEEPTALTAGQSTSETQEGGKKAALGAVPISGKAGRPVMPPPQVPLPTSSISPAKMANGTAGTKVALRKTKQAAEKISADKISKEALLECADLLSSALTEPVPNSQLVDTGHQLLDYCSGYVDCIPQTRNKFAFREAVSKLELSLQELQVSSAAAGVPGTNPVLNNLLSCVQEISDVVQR
Test [6] has the same target. The conditions noted are these: at 10 µM.
Test [7] deals with T3, Aurora kinase A (Homo sapiens) (UniProt O14965).
T3 sequence (whole entry): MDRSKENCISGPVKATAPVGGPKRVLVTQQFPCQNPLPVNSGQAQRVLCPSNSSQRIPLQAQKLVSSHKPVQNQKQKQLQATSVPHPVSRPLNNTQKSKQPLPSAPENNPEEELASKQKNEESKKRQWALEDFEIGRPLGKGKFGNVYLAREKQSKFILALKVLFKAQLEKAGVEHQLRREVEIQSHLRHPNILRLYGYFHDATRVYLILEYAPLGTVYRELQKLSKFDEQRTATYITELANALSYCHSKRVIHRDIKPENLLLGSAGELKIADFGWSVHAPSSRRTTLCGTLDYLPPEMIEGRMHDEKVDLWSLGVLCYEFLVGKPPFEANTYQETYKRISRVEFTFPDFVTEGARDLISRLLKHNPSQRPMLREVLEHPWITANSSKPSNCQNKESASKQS
The conditions noted are these: at 1 µM.

Test [8] concerns the target T3, Aurora kinase A (Homo sapiens). The conditions noted are these: at 10 µM.
Test [9] has as its target Aurora kinase B (Homo sapiens) (UniProt Q96GD4). The conditions noted are these: at 1 µM.
The target is the same in test [10]. The note with it: at 10 µM.
Test [11] addresses T4, Aurora kinase C (Homo sapiens) (UniProt Q9UQB9).
T4 sequence (whole entry): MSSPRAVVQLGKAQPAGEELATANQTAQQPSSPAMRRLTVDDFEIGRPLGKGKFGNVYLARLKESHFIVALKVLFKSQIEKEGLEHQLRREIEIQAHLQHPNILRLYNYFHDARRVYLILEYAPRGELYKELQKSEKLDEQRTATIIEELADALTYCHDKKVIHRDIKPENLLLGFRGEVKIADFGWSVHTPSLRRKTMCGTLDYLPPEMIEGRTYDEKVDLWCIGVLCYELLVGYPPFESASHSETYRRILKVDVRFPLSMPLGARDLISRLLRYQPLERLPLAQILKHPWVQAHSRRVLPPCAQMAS
The note with it: at 1 µM.

Test [12] addresses T4, Aurora kinase C (Homo sapiens). The conditions noted are these: at 10 µM.
Test [13] deals with Tyrosine-protein kinase receptor UFO (Homo sapiens) (UniProt P30530). The note with it: at 1 µM.
Tyrosine-protein kinase receptor UFO (Homo sapiens), sequence (P30530 whole entry): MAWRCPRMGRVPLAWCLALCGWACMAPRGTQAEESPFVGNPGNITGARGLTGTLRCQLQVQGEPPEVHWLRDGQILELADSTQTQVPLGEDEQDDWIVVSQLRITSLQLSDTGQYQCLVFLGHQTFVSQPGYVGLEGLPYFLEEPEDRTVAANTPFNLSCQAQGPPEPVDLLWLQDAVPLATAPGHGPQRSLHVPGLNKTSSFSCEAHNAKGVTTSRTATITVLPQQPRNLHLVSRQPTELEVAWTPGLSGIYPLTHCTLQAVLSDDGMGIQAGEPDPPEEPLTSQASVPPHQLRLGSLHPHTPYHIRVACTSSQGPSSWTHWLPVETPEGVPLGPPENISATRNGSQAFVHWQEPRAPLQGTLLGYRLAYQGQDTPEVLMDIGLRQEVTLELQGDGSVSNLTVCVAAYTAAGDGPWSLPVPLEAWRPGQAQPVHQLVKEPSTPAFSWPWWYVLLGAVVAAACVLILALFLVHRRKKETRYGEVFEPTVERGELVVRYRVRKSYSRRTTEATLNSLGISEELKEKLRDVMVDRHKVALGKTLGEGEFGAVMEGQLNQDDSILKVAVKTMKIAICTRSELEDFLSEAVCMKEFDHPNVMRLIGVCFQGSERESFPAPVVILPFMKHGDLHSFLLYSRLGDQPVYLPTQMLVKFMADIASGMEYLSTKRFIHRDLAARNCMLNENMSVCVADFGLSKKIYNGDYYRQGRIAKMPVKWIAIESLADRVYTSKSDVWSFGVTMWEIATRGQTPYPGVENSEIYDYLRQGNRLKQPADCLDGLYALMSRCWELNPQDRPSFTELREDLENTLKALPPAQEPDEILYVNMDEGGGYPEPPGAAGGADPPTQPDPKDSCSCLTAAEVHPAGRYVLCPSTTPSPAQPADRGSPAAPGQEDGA
For test [14] the target is unchanged. The note with it: at 10 µM.
Test [15] deals with Protein-tyrosine kinase 6 (Homo sapiens) (UniProt Q13882). The note with it: at 1 µM.
Protein-tyrosine kinase 6 (Homo sapiens), sequence (Q13882 whole entry, looked up): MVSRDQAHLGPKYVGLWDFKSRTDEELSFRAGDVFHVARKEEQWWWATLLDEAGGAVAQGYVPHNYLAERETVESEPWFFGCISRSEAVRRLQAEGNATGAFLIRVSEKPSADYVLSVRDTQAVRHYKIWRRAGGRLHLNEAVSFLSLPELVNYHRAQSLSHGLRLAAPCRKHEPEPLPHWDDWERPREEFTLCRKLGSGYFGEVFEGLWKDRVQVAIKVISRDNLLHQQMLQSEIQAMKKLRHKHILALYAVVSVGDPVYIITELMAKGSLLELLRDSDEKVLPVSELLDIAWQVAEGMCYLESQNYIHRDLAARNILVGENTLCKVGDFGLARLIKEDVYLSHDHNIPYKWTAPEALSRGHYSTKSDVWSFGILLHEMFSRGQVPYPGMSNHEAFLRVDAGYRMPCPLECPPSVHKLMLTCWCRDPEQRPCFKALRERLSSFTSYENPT
For test [16] the target is unchanged. The conditions noted are these: at 10 µM.
Test [17] addresses Tyrosine-protein kinase BTK (Homo sapiens) (UniProt Q06187). The conditions noted are these: at 1 µM.
For test [18] the target is unchanged. The conditions noted are these: at 10 µM.
Test [19] has as its target Tyrosine-protein kinase Blk (Homo sapiens) (UniProt P51451). The note with it: at 1 µM.
Test [20] shares this target. The note with it: at 10 µM.

Tyrosine-protein kinase Blk (Homo sapiens), sequence (P51451 2-505 limits assumed): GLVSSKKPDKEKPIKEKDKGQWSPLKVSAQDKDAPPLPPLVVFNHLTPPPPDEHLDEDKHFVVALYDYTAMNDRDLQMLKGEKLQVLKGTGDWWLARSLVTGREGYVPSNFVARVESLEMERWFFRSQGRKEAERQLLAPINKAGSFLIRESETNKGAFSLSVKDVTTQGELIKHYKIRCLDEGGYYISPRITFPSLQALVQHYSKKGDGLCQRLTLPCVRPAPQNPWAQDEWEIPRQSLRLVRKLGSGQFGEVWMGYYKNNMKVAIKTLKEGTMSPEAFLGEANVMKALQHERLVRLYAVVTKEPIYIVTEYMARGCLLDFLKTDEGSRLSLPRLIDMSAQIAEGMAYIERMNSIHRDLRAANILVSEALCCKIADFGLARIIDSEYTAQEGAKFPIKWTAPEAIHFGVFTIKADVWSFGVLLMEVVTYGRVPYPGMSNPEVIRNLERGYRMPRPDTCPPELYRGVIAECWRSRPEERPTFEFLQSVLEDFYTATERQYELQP
Tyrosine-protein kinase ABL1 (Homo sapiens), sequence (P00519 whole entry): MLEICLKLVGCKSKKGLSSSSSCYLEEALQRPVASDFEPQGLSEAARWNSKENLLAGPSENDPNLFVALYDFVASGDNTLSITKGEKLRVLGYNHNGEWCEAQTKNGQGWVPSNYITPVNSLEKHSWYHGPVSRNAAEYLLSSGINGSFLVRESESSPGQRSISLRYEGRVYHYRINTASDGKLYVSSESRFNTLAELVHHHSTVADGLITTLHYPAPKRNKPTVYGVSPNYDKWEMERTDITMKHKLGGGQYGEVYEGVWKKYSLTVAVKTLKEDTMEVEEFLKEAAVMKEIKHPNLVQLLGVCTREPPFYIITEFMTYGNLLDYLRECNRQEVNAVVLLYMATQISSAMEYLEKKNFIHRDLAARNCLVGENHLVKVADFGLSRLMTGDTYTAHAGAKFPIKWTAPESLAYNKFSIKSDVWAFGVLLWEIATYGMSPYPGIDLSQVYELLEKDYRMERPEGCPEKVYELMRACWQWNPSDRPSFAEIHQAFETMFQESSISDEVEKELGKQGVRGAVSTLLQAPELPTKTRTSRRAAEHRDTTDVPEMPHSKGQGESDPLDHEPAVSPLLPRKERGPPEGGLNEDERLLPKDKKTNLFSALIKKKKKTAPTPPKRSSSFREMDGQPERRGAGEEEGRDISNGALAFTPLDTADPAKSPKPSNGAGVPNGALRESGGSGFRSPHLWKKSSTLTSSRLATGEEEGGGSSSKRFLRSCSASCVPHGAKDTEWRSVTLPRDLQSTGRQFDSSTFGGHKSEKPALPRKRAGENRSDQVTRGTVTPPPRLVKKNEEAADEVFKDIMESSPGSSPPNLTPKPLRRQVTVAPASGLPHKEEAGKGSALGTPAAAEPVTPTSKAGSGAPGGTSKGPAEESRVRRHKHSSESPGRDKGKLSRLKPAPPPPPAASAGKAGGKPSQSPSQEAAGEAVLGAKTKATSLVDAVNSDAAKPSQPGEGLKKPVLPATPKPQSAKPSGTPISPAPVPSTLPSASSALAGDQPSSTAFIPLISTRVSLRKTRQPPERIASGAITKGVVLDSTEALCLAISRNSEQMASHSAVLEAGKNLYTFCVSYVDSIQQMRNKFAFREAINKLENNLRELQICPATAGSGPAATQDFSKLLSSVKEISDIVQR
Tyrosine-protein kinase BTK (Homo sapiens), sequence (Q06187 whole entry): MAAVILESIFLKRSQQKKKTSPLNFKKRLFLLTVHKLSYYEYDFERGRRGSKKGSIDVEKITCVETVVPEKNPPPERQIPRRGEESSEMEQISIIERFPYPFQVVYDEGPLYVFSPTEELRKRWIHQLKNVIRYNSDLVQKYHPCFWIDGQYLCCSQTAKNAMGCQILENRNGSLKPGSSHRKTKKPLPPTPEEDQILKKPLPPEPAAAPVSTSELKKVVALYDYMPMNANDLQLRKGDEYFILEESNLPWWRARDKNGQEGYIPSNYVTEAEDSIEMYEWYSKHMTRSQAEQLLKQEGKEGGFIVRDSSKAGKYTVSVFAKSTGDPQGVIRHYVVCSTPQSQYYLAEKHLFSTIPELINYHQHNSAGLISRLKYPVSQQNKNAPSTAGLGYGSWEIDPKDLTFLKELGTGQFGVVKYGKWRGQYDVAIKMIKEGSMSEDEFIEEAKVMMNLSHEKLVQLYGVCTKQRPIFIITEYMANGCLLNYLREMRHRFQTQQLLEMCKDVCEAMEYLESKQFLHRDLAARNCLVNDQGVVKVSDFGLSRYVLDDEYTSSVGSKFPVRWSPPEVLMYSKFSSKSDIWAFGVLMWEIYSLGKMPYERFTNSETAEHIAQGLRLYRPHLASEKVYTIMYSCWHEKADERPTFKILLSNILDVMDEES

Turning to `O=C1NC(=O)c2cc(Nc3ccc(F)cc3)c(Nc3ccc(F)cc3)cc21`, the residual activity is 101% (inactive) in [1]; 92% in test [2]; 85% in test [3]; 87% in test [4]; 90% in test [5]; 58% in test [6]. Moreover, the residual activity is 89% in test [7]; 79% in test [8]; 124% in test [9]; 120% in test [10]; 92% in test [11]; 73% in test [12]. Moreover, the residual activity in test [13] was 94%; in test [14], 81%; in test [15] it was 89%; in [16], 48%; in test [17], 86%; in test [18], 87%. In addition, the residual activity in test [19] was determined as 98%; in [20] it was 38%.
As for `O=Nc1c(-c2c(O)[nH]c3ccccc23)[nH]c2ccccc12`, the residual activity in test [1] was 101% (inactive); in test [2] it was 7%; in test [3] it was 49%; in test [4] it was 16%; in test [5], 30%; in [6], 28%. In addition, the residual activity was 7% in test [7]; 0% in [8]; 1% in [9]; -2% in test [10]; 61% in test [11]; 49% in [12]. Further, the residual activity turned out to be 17% in test [13]; 8% in test [14]; 91% in [15]; 23% in test [16]; 31% in test [17]; 4% in [18]. Moreover, the results for the residual activity in test [19] and in test [20] were 11% and 0%, respectively.
As to `CC(=O)O/N=C1\C(=C2\C(=O)Nc3cc(Br)ccc32)Nc2ccccc21`, the residual activity in test [1] was 108% (inactive); in test [2], 94%; in test [3], 60%; in [4] it was 7%; in test [5], 31%; in test [6] it was 4%. Moreover, the residual activity in test [7] came out at 41%; in test [8], 17%; in test [9], 19%; in [10], 6%; in test [11], 89%; in test [12], 82%. For the same compound, the residual activity in [13] was 77%; in test [14] it was 44%; in test [15], 99%; in test [16] it was 77%; in [17], 25%; in [18], 4%. For the same compound, the residual activity in test [19] worked out at 19%; in test [20], 3%.
With `O=C(O)c1ccc2c3c1cccc3c(=O)n1c3ccccc3nc21`, the residual activity in [1] was 112% (inactive); in test [2] it was 72%; in [3], 101%; in test [4], 80%; in [5] it was 91%; in [6], 74%. For the same compound, the residual activity was found to be 72% in test [7]; 16% in test [8]; 64% in test [9]; 18% in [10]; 82% in [11]; 43% in [12]. The residual activity is 61% in test [13]; 35% in [14]; 110% in [15]; 105% in [16]; 88% in test [17]; 83% in test [18]. In addition, the residual activity in test [19] amounted to 99%; in test [20], 81%.
As for `O=c1c2ccccc2[nH]c(=S)n1CCN1CCC(=C(c2ccc(F)cc2)c2ccc(F)cc2)CC1`, the residual activity in test [1] was 101% (inactive); in test [2], 116%; in test [3] it was 86%; in test [4], 124%; in [5], 93%; in test [6], 74%. Also, the residual activity worked out at 119% in [7]; 108% in test [8]; 95% in test [9]; 115% in [10]; 110% in test [11]; 84% in test [12]. The residual activity in test [13] was determined as 103%; in [14], 89%; in test [15], 112%; in [16] it was 95%; in test [17] it was 90%; in test [18], 123%. The values for the residual activity in [19] and in [20] were 101% and 66%, respectively.
On to `Cn1cnc2cc3c(Nc4cccc(Br)c4)ncnc3cc21`, for which the residual activity in test [1] was 99% (inactive); in test [2] it was 107%; in [3], 29%; in test [4] it was 10%; in test [5] it was 42%; in test [6] it was 14%. The residual activity in test [7] came out at 78%; in test [8], 45%; in test [9], 45%; in test [10], 6%; in [11], 80%; in test [12], 52%. Moreover, the residual activity was found to be 77% in [13]; 57% in [14]; 78% in test [15]; 55% in test [16]; 67% in test [17]; 44% in [18]. The residual activity in test [19] amounted to 50%; in test [20], 18%.
